# Experimental data as given in PubChem BioAssay.
# “And” between values parts separate entries of the source, which are not always exact repeats. Identical values can stand only once. The source made the active and inactive calls. Unless noted, no stated cut-off is given here; in the data, active means parasite load remaining mostly below about 12% (no sharp cut-off); inactive means mostly above about 10%.
# Assays:
# [1] = compounds altering viability of human ES cells (AID 493140; call rule not given here;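 further: cells exposed to compounds for four days before counting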); conditions: human embryonic stem cell survival screen; stronger effect = higher value
# [2] = P. berghei load reduction in hepatocytes – cell-based, HepG2, luciferase luminescence, HepG2 viability, primary screen (AID 624349);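 further: 100% = mean of DMSO negative control wells on the same plate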; conditions: P. berghei liver stage in HepG2, luciferase luminescence, concentration not given here; parasite load remaining: stronger effect = lower value; viability: measured here: HepG2 viability without parasites
# [3] = Wnt pathway potentiators raising nuclear beta-catenin – imaging, WNT3A-conditioned medium, mouse C2C12, NPC library, primary screen (AID 1117326; in the data active means nuclear beta-catenin stimulation mostly above about 4.2%, no sharp cut-off; inactive means mostly below about 10%); conditions: stronger effect = higher value
# [4] = system: Hepatitis C virus NS3 helicase; experiment: blockers of NS3h binding to ssDNA – biochemical, fluorescence polarization, LOPAC1280 library, primary screen (AID 687035; in the data active means inhibition above about 37%); conditions: Purified HCV NS3 helicase, Cy5-dT15 ssDNA binding fluorescence polarization; stronger effect = higher value; concentration not given here
# [5] = compounds altering Cy5-DNA-NS3h complex signal – biochemical, LOPAC1280, artefact control for HCV NS3 helicase inhibitor project (AID 687037; call rule not given here); conditions: Cy5-DNA-NS3h complex fluorescence interference counterscreen
# [6] = signal quenchers or enhancers, Cy5 substrate/SSB – biochemical, NIH Clinical Collection, E. coli SSB, artefact control for HCV NS3 helicase inhibitor project (AID 743268; call rule not given here); conditions: Cy5-oligo bound E. coli SSB, fluorescence interference
# [7] = system: Hepatitis C virus NS3 helicase; experiment: blockers of NS3h binding to DNA – biochemical, fluorescence polarization, NIH Clinical Collection, primary screen (AID 743270; call rule not given here); conditions: NS3 helicase binding to Cy5-dT15 DNA, stronger effect = higher value, concentration not given here
# [8] = target: Single-stranded DNA-binding protein (Escherichia coli (strain K12)) (UniProt P0AGE0); experiment: SSB-ssDNA binding inhibitors – biochemical, fluorescence polarization, NIH Clinical Collection, counter-screen for HCV NS3 helicase inhibitor project (AID 743271; in the data active means inhibition above about 28%); conditions: E. coli SSB-DNA binding, stronger effect = higher value, concentration not given here
# [9] = compounds distorting NS3 helicase fluorescence signal – biochemical, NIH Clinical Collection, artefact control for HCV NS3 helicase inhibitor project (AID 743272; call rule not given here;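 further: HCV NS3 helicase with a Cy5 labelled single stranded DNA probe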); conditions: fluorescence interference counterscreen, HCV NS3 helicase assay; stronger effect = lower value
# [10] = system: Neuropilin-2 / VEGF-C interaction (human); experiment: small molecules blocking Neuropilin-2/VEGF-C interaction – biochemical, microplate binding format, z-score (AID 743281; call rule not given here); conditions: microplate NRP2/VEGF-C binding assay; stronger effect = lower value
Structure (SMILES),survival [1],parasite load remaining [2],viability [2],nuclear beta-catenin stimulation ([3]; at 10 µM),"nuclear beta-catenin stimulation ([3]; stimulation, at 2 µM) [%]",inhibition [4],fluorescence ratio (interference) [5],fluorescence ratio [6],inhibition [7],inhibition [8],fluorescence ratio [9],z-score [10]
CCOC(=O)n1ccn(C)c1=S,11.8 (inactive),106% (inactive) and 140% (inactive) and 85.8% (inactive),108% and 84.5% and 77.4%,0.6% (inactive),-0.4,–,–,–,–,–,–,–
Cc1cc2c(C(C)C)c(O)c(O)c(C=O)c2c(O)c1-c1c(C)cc2c(C(C)C)c(O)c(O)c(C=O)c2c1O,5.5 (inactive),56.7% (inactive),83.7%,64.5% (active),6.3,-1% (inactive),0.9 (inactive),–,–,–,–,–
N#Cc1ccc(C(c2ccc(C#N)cc2)n2cncn2)cc1,1.25 (inactive),127% (inactive) and 107% (inactive) and 48.7% (inactive),71.5% and 77.2% and 128%,-1.6% (inactive),0,–,–,1 (inactive),2.77% (inactive),-1.64% (inactive),0.97 (inactive),-0.196 (inactive)
CCC(=O)O[C@]1(C(=O)SCF)[C@H](C)C[C@H]2[C@@H]3C[C@H](F)C4=CC(=O)C=C[C@]4(C)[C@@]3(F)[C@@H](O)C[C@@]21C,6.58 (inactive),82.3% (inactive) and 83.8% (inactive),68.2% and 100%,0.9% (inactive),2.7,–,–,1 (inactive),5.94% (inactive),5.29% (inactive),1.02 (inactive),–
CCOC(=O)OC(C)OC(=O)[C@@H]1N2C(=O)[C@@H](NC(=O)[C@H](N)c3ccccc3)[C@H]2SC1(C)C (some centres undefined),16.9 (inactive),83% (inactive) and 78.3% (inactive),104% and 79.2%,1.2% (inactive),2.5,–,–,–,–,–,–,–
COc1ccnc(CS(=O)c2nc3ccc(OC(F)F)cc3[nH]2)c1OC (centres undefined),–,154% (inactive) and 46.8% (inactive) and 36.5% (inactive),91.7% and 94.9% and 116%,-0.4% (inactive),1.1,–,–,–,–,–,–,–
CO[C@@]12[C@H](COC(N)=O)C3=C(C(=O)C(C)=C(N)C3=O)N1C[C@@H]1N[C@@H]12,–,-0.17% (inactive),11%,26.8% (inactive),11.6,–,–,–,–,–,–,–
O=NN(CCCl)C(=O)NC1CCCCC1,–,11.7% (inactive),78%,11.8% (inactive),3.7,–,–,–,–,–,–,–
COc1cc(OC)c(C(=O)CCCN2CCCC2)c(OC)c1,9.58 (inactive),144% (inactive) and 82.2% (inactive) and 102% (inactive),95.2% and 73.3% and 68.5%,1.1% (inactive),0.3,–,–,1.02 (inactive),-3.56% (inactive),-3.95% (inactive),0.97 (inactive),-0.505 (inactive)
COc1ccc(C(=O)CC(=O)c2ccc(C(C)(C)C)cc2)cc1,–,168% (inactive) and 61% (inactive),84.8% and 202%,-0.4% (inactive),3,–,–,–,–,–,–,–
NC[C@H]1O[C@H](O[C@H]2[C@H](O)[C@@H](O[C@H]3O[C@H](CO)[C@@H](O)[C@H](N)[C@H]3O)[C@H](N)C[C@@H]2N)[C@H](N)[C@@H](O)[C@@H]1O,–,95.5% (inactive) and 56.4% (inactive),69.4% and 85.5%,0.8% (inactive),-1.6,–,–,–,–,–,–,–
COc1ccc2cc1Oc1ccc(cc1)C[C@H]1c3c(cc4c(c3Oc3cc5c(cc3OC)CCN(C)[C@@H]5C2)OCO4)CCN1C,–,105% (inactive),82.3%,64.7% (active),7.1,–,–,–,–,–,–,–
O=c1oc2cc(O)ccc2s1,–,62.7% (inactive),88.6%,-2.6% (inactive),0.6,–,–,–,–,–,–,–
Nc1[nH]c(=O)ncc1F,2.42 (inactive),85.3% (inactive) and 51.1% (inactive) and 109% (inactive),93.3% and 117% and 86.7%,0.9% (inactive),1.7,–,–,1.01 (inactive),-6.73% (inactive),-1.64% (inactive),0.97 (inactive),-0.751 (inactive)
